Publication PMC7862700, “An all-to-all approach to the identification of sequence-specific readers for epigenetic DNA modifications on cytosine”

Tests used:
Test in all cases: DAPPL (digital affinity profiling via proximity ligation, sequencing); 10 mM Tris-HCl pH 7.5, 50 mM NaCl, 1 mM DTT, 4% glycerol, room temperature, 30 min; GST-TFs on glutathione beads, 16-mer random dsDNA library, 0.1% formaldehyde crosslink after washing; high values mean tight binding
FEV = target: T1, FEV (Homo sapiens, UniProt Q99581 1-238); conditions: protein: recombinant; tags: N-terminal GST; dsDNA, one strand shown
T1 sequence: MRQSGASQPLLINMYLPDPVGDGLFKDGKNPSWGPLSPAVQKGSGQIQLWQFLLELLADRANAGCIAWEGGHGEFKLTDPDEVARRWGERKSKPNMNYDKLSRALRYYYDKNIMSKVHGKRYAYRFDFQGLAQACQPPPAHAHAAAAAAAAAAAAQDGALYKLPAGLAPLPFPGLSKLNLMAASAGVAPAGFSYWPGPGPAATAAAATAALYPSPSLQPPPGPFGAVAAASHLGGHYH
In short: (§1)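 Human transcription factors fused to GST were expressed in yeast, captured on glutathione beads, given DNA barcodes and pooled with a GST-only negative control. Pools were incubated with 200 nmole of a 16-mer random double-stranded DNA library in Tris/NaCl/DTT/glycerol buffer at room temperature for 30 min. They were then washed, crosslinked with 0.1% formaldehyde, proximity-ligated (BsaI/T4 ligase, 1 h, 37 °C), PCR-amplified and sequenced on an Illumina NextSeq500. Binding signal is each 6-mer's read frequency for a factor divided by its frequency for the GST control.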

ETV5 = ETV5 (Homo sapiens, UniProt P41161 1-510); conditions: protein: recombinant; tags: N-terminal GST; dsDNA, one strand shown
ETV5, sequence (P41161 whole entry): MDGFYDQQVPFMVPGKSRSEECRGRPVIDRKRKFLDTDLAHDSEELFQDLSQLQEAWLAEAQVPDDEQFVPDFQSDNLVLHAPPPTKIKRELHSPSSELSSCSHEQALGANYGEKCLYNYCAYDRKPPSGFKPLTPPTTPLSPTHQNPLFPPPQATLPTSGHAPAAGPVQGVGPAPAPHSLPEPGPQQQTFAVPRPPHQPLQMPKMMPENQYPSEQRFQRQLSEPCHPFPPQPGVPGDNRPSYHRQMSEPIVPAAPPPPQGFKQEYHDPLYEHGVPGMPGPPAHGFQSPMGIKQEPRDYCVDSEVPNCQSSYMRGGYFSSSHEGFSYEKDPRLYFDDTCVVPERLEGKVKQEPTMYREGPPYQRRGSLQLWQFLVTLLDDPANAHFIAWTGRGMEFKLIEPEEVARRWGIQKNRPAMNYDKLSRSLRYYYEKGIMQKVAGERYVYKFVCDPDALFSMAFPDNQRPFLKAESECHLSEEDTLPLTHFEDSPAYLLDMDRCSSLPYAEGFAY
In short: as §1

HSF1 = HSF1 (Homo sapiens, UniProt Q00613 1-529); conditions: protein: recombinant; tags: N-terminal GST; chain copies: 3; dsDNA, one strand shown
HSF1, sequence (Q00613 whole entry): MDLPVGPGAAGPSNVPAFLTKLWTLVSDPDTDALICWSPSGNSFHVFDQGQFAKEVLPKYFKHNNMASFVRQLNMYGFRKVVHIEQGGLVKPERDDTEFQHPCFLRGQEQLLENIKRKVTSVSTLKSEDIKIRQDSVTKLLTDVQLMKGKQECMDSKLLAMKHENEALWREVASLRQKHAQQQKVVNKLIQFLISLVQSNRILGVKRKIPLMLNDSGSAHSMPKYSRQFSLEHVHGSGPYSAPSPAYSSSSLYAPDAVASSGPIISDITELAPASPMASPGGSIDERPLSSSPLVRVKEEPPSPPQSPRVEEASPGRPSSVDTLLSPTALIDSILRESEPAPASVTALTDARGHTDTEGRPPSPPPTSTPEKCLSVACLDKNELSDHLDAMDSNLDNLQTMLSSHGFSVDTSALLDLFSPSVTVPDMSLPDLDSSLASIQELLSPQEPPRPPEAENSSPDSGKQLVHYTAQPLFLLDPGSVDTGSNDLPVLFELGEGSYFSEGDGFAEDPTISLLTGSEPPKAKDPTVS
In short: as §1

SPIC = target: T2, SPIC (Homo sapiens, UniProt Q8N5J4 1-248); conditions: protein: recombinant; tags: N-terminal GST; dsDNA, one strand shown
T2 sequence: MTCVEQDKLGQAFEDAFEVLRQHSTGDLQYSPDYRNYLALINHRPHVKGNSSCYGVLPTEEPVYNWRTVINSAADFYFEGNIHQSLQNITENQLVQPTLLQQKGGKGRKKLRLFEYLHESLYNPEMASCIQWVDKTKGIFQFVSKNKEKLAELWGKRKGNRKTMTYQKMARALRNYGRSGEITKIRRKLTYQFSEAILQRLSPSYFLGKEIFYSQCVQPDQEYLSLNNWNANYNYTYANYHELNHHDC
In short: as §1

ELF4 = ELF4 (Homo sapiens, UniProt Q99607 1-663); conditions: protein: recombinant; tags: N-terminal GST; dsDNA, one strand shown
ELF4, sequence (Q99607 whole entry): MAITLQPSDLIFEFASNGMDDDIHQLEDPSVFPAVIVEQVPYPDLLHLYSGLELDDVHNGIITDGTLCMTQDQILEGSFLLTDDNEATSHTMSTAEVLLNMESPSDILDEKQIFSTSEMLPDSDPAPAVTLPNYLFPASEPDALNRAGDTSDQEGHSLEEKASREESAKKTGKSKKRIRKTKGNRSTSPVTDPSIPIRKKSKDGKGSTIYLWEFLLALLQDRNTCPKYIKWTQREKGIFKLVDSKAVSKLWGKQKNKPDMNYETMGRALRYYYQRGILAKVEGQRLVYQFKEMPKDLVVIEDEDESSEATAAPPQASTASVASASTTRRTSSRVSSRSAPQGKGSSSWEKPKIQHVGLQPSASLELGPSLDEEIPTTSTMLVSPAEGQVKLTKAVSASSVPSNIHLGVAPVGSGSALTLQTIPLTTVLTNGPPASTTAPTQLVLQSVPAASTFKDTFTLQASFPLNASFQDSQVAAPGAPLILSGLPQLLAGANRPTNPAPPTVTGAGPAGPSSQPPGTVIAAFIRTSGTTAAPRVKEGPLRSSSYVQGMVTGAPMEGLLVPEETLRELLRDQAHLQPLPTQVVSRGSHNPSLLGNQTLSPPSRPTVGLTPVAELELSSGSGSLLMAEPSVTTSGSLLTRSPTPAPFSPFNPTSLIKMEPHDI
In short: as §1

ELK4 = target: T3, ELK4 (Homo sapiens, UniProt P28324-2 1-405); conditions: protein: recombinant; tags: N-terminal GST; dsDNA, one strand shown
T3 sequence: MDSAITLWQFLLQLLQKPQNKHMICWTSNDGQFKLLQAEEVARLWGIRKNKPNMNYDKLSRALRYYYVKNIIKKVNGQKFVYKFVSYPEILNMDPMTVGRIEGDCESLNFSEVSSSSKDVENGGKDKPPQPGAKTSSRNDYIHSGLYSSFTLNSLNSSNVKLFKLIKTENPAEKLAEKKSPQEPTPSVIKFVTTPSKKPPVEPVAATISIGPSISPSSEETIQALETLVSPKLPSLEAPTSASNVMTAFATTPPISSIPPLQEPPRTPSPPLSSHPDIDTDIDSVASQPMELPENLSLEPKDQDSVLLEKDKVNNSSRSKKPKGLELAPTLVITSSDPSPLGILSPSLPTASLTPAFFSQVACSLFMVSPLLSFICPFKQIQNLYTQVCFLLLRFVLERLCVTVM
In short: as §1

ETV2 = target: T4, ETV2 (Homo sapiens, UniProt O00321 1-342); conditions: protein: recombinant; tags: N-terminal GST; dsDNA, one strand shown
T4 sequence: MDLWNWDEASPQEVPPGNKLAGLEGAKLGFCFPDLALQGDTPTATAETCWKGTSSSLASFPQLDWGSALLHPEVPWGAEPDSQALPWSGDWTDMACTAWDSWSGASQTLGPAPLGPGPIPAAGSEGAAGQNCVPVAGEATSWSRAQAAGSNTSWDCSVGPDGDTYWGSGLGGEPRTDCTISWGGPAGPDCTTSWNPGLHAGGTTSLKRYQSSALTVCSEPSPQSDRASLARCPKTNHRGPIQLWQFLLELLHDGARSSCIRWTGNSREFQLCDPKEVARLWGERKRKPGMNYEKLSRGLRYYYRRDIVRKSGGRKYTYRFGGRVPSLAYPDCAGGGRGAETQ
In short: as §1

ELF3 = target: T5, ELF3 (Homo sapiens, UniProt P78545 1-371); conditions: protein: recombinant; tags: N-terminal GST; dsDNA, one strand shown
T5 sequence: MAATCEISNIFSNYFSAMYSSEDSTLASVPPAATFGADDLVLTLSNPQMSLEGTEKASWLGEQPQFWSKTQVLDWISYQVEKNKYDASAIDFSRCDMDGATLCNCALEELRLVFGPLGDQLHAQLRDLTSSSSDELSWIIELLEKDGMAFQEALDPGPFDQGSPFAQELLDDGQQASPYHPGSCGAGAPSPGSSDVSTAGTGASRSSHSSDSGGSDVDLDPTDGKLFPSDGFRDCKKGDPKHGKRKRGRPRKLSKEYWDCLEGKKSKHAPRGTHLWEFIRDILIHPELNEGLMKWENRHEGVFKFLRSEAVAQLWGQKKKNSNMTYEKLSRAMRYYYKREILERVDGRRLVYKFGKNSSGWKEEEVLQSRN
In short: as §1

CRX = CRX (Homo sapiens, UniProt O43186 1-299); conditions: protein: recombinant; tags: N-terminal GST; dsDNA, one strand shown
CRX, sequence (O43186 whole entry): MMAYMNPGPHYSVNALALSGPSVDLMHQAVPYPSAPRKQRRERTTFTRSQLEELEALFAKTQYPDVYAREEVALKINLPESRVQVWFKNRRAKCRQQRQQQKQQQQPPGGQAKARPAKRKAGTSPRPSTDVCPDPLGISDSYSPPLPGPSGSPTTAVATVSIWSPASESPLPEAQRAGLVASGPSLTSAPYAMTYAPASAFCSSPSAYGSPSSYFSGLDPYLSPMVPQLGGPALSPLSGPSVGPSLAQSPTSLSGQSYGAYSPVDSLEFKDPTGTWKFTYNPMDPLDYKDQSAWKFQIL
In short: as §1

ETV1 = ETV1 (Homo sapiens, UniProt P50549 1-477); conditions: protein: recombinant; tags: N-terminal GST; dsDNA, one strand shown
ETV1, sequence (P50549 whole entry): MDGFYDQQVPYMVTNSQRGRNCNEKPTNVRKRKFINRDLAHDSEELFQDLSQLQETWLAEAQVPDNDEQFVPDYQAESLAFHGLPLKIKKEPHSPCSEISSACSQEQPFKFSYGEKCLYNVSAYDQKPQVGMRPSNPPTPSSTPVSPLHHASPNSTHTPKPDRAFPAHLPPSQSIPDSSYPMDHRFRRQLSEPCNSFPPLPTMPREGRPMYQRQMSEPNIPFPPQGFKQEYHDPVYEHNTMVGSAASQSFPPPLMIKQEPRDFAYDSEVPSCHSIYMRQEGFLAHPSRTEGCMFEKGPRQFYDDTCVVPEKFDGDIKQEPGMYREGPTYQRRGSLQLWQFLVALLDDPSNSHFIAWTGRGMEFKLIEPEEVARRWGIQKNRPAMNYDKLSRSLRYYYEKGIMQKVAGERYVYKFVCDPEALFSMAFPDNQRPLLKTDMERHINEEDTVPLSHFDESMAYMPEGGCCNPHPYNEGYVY
In short: as §1

ERF = target: T6, ERF (Homo sapiens, UniProt P50548 1-548); conditions: protein: recombinant; tags: N-terminal GST; dsDNA, one strand shown
T6 sequence: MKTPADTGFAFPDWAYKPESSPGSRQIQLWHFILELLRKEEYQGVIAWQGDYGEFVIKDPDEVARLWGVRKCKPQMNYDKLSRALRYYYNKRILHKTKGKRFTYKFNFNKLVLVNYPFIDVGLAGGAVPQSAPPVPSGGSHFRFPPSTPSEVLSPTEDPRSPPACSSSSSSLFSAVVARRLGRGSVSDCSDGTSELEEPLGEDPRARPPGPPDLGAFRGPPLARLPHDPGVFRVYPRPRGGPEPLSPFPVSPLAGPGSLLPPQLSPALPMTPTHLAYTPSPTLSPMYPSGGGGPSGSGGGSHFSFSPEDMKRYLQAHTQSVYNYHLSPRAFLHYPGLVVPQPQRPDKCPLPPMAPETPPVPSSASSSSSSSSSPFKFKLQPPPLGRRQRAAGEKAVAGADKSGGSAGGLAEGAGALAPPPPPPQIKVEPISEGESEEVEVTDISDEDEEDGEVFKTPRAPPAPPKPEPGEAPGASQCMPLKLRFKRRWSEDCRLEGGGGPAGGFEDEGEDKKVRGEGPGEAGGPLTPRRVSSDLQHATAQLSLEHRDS
In short: as §1

ETV3L = target: T7, ETV3L (Homo sapiens, UniProt Q6ZN32 1-361); conditions: protein: recombinant; tags: N-terminal GST; dsDNA, one strand shown
T7 sequence: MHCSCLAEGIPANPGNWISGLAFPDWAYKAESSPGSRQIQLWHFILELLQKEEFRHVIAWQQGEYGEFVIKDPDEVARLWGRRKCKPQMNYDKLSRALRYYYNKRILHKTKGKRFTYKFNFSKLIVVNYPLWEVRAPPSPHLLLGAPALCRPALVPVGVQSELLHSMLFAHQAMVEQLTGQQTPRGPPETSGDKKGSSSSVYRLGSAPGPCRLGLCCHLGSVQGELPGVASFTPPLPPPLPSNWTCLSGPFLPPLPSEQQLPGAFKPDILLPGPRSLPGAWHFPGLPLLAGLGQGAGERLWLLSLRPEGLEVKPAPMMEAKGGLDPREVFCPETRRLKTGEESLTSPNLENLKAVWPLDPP
In short: as §1

ETS2 = target: T8, ETS2 (Homo sapiens, UniProt P15036 1-469); conditions: protein: recombinant; tags: N-terminal GST; dsDNA, one strand shown
T8 sequence: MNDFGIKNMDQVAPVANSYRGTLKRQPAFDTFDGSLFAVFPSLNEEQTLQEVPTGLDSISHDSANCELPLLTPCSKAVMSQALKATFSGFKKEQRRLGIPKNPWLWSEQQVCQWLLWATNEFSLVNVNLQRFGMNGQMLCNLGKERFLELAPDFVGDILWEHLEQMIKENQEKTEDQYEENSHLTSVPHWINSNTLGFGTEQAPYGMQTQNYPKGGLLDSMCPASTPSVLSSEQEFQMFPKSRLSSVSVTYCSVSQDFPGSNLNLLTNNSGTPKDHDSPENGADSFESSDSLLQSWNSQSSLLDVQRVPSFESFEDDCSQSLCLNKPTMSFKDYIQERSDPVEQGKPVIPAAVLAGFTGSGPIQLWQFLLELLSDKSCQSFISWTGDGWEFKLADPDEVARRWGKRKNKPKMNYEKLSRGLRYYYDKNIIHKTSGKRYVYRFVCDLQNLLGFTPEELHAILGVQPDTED
In short: as §1

SPDEF = target: T9, SPDEF (Homo sapiens, UniProt O95238 1-335); conditions: protein: recombinant; tags: N-terminal GST; dsDNA, one strand shown
T9 sequence: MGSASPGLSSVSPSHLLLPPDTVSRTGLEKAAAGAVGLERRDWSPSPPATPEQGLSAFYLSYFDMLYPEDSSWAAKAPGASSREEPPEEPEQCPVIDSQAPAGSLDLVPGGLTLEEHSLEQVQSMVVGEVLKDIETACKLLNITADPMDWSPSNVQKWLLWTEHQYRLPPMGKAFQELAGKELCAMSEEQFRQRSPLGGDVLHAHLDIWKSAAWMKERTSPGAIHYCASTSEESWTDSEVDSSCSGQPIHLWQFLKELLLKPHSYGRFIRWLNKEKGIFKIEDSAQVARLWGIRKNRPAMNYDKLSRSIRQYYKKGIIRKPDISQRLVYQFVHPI
In short: as §1

ETV7 = target: T10, ETV7 (Homo sapiens, UniProt Q9Y603 1-341); conditions: protein: recombinant; tags: N-terminal GST; dsDNA, one strand shown
T10 sequence: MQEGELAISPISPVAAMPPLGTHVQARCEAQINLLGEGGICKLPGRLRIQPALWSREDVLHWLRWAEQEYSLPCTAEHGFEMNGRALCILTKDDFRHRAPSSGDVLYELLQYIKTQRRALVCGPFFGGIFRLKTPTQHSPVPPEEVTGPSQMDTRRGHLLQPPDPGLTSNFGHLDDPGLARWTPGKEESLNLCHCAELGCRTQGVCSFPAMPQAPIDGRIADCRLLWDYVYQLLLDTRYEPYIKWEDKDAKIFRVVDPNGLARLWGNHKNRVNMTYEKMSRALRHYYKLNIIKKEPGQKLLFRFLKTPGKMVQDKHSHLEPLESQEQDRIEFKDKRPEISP
In short: as §1

ELF5 = target: T11, ELF5 (Homo sapiens, UniProt Q9UKW6-2 1-255); conditions: protein: recombinant; tags: N-terminal GST; dsDNA, one strand shown
T11 sequence: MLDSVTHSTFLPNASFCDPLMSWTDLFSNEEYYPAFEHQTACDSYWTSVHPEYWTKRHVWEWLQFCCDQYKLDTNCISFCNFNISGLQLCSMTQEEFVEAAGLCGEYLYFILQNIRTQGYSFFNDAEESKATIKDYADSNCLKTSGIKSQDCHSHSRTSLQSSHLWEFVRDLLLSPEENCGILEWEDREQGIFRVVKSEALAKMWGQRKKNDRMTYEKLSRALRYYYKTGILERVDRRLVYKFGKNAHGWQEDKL
In short: as §1

ETV3 = target: T12, ETV3 (Homo sapiens, UniProt P41162-2 1-143); conditions: protein: recombinant; tags: N-terminal GST; dsDNA, one strand shown
T12 sequence: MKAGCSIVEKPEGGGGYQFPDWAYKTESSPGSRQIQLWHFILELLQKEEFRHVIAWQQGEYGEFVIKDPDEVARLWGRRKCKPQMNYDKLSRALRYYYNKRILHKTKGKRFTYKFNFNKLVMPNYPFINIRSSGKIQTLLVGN
In short: as §1

ETV6 = ETV6 (Homo sapiens, UniProt P41212 1-452); conditions: protein: recombinant; tags: N-terminal GST; dsDNA, one strand shown
ETV6, sequence (P41212 whole entry): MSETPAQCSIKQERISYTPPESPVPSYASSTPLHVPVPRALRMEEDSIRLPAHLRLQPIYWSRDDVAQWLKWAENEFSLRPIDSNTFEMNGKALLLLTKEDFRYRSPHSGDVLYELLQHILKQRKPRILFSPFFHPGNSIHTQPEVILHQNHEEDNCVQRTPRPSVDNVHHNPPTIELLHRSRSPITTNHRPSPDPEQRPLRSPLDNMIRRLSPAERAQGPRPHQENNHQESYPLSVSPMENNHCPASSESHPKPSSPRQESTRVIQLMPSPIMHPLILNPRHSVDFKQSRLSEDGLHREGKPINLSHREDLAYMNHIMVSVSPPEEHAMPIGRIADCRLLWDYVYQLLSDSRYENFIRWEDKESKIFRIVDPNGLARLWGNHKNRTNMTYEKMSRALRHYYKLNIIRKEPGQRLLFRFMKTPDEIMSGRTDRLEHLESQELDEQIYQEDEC
In short: as §1

For GTAATA, the binding signal (FEV) was 1.11 fold enrichment (6-mer frequency, TF over GST control), the binding signal (ETV5) was 1.13 fold enrichment (6-mer frequency, TF over GST control) and the binding signal (HSF1) was 1.24 fold enrichment (6-mer frequency, TF over GST control). For the same sequence, the binding signal (SPIC) was 1.27 fold enrichment (6-mer frequency, TF over GST control), the binding signal (ELF4) was 1.16 fold enrichment (6-mer frequency, TF over GST control) and the binding signal (ELK4) was 1.27 fold enrichment (6-mer frequency, TF over GST control). For the same sequence, the binding signal (ETV2) was 1.09 fold enrichment (6-mer frequency, TF over GST control), the binding signal (ELF3) was 1.22 fold enrichment (6-mer frequency, TF over GST control) and the binding signal (CRX) was 1.52 fold enrichment (6-mer frequency, TF over GST control). The binding signal (ETV1) was 1.13 fold enrichment (6-mer frequency, TF over GST control), the binding signal (ERF) was 1.12 fold enrichment (6-mer frequency, TF over GST control) and the binding signal (ETV3L) was 1.16 fold enrichment (6-mer frequency, TF over GST control). For the same sequence, the binding signal (ETS2) was 1.11 fold enrichment (6-mer frequency, TF over GST control), the binding signal (SPDEF) was 1.16 fold enrichment (6-mer frequency, TF over GST control) and the binding signal (ETV7) was 1.29 fold enrichment (6-mer frequency, TF over GST control). For the same sequence, the binding signal (ELF5) was 1.2 fold enrichment (6-mer frequency, TF over GST control), the binding signal (ETV3) was 1.06 fold enrichment (6-mer frequency, TF over GST control) and the binding signal (ETV6) was 1.16 fold enrichment (6-mer frequency, TF over GST control).
